The campaign covered roughly 65,000 compounds. About 3,600 (5.5%) were called active.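 How the source made its calls: active means at 10 µM, mean starting fluorescence two-fold or more over control wells; inactive means the rest.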 Only a selection was taken, and actives are over-represented in it overall.

A short description of the test: intrinsic fluorescence of library compounds, ex339/em460 – biochemical, MLSMR library, data from DPM-DC assay, artefact control, profiling panel (AID 709).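 Further: signal is the first read of a kinetic run.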 The settings on record: compound autofluorescence, ex339/em460 nm, NADH buffer; at 10 µM; stronger effect = higher value; 1 = no-compound wells, NADH background.
With `Cc1cn(C2C=CC(CO)O2)c(=O)[nH]c1=O` (configuration not stated), the fluorescence fold increase was 1.07 (inactive).
Under `CCC1CCCCN1C(=O)Nc1cccc(NC(=O)N2CCCCC2CC)c1` (configuration not stated) stands 1.13 (inactive); under `COC(=O)c1c(NC(=O)c2cccs2)sc2c1CCCC2`, 2.23 (active).
Under `CCC(=O)Nc1nc(OC)cc(OC)n1` stands 1.16 (inactive).
As for `COc1ccc(CC(=O)Nc2ccc(-c3nnc(-c4ccc(C)cc4)o3)cc2)cc1`, the fluorescence fold increase is 2.89 (active).
In the case of `CCCCCC(=O)Nc1ccc2oc(-c3ccncc3)nc2c1` it was 3.72 (active); in that of `O=C(Nc1ccncc1)c1cc2ccccc2o1`, 1.02 (inactive); in that of `O=C(CC1N=C2c3ccccc3N=C(SCc3ccccc3Cl)N2C1=O)NCc1ccco1` (configuration not stated), 1.58 (inactive).
As for `Cc1cc(C)c2c(c1)c(C)cc1nnc(SCC(=O)NCc3ccco3)n12`, the fluorescence fold increase was 1.45 (inactive).
For the compound `COCCNC(=O)c1snc2ccc(Cl)cc12`, the fluorescence fold increase is 1.2 (inactive).
In the case of `COc1ccc(CCN(Cc2cc3cccc(C)c3[nH]c2=O)C(=O)N2CCCC2)cc1OC` it was 1.08 (inactive); in that of `C=CCn1c(N)c(C(=O)OCC(C)C)c2nc3ccccc3nc21`, 3.79 (active).
For `COc1ccc(CNC2CCCCC2)cc1`, the fluorescence fold increase is 1.1 (inactive).
In the case of `CCOC(=O)C1CCN(C(=O)CSc2cc(=O)n(C)c3ccccc23)CC1`, the fluorescence fold increase is 1.32 (inactive).
In the case of `Cc1nc2cc(-c3ccc(F)cc3)nn2c(N2CCOCC2)c1C` it was 1.16 (inactive); in that of `COc1ccc(N(Cc2cc3cc(OC)ccc3[nH]c2=O)S(C)(=O)=O)cc1`, 3 (active); in that of `O=C(Cn1c(=S)nc2ccccn21)N1CCc2ccccc2C1`, 1.17 (inactive).
Consider `COc1cccc(N2CCN(C3CC(=O)N(c4ccc(Cl)cc4)C3=O)CC2)c1` (configuration not stated), for which the fluorescence fold increase was 1.12 (inactive).
Under `COCCCNC(=O)c1ccc2c(c1)ncn2-c1ccccc1OC` stands 1.07 (inactive); under `COCCNC(=O)CSc1nc2c(n1-c1ccccc1)CCCC2`, 1.16 (inactive); under `COc1ccc(N2CCN(C(=O)CSc3nc4cc(OC)c(OC)cc4cc3C#N)CC2)cc1`, 1.03 (inactive).
With `COc1cccc(NC(=O)C(C)Oc2ccccc2)c1` (configuration not stated), the fluorescence fold increase was 1.11 (inactive).
Under `Cn1nnnc1SCc1cc(=O)[nH]c2ccccc12` stands 1.06 (inactive).
In the case of `Cc1ccc2c(c1)N(CCCC(=O)NCc1cccnc1)C(=O)CO2` it was 1.1 (inactive); in that of `Cc1cccc2cc(C#N)c(N3CCCC3)nc12`, 1.58 (inactive).
Under `CCn1c(SCC(=O)NCC2CCCO2)nc2cc(S(=O)(=O)N3CCCCC3)ccc21` (configuration not stated) stands 1 (inactive); under `CCCOc1ccc(-c2nc(N)n[nH]2)cc1`, 1.14 (inactive).
Consider `CCOC(=O)c1[nH]cnc1C(=O)NC1CCCCC1`, for which the fluorescence fold increase is 1.07 (inactive).
Under `Cc1ccccc1N1C(=O)C2ON(c3ccccc3)C(c3ccncc3)C2C1=O` (configuration not stated) stands 1.04 (inactive).
Take `COc1ccc(C(=O)NCCc2ccc(S(N)(=O)=O)cc2)cc1OC`: the fluorescence fold increase is 1.15 (inactive).
As to `C=CCc1cccc2cc(C(=O)OCC)c(=O)oc12`, the fluorescence fold increase is 1.21 (inactive).
As for `c1ccc(COc2nsnc2N2CCOCC2)cc1`, the fluorescence fold increase was 1.12 (inactive).
Under `CCCCn1c(SCC(=O)NCC2CCCO2)nc2ccc(N3CCOCC3)cc2c1=O` (configuration not stated) stands 4.22 (active).
For `CCOC(=O)c1ccn(-c2nc(-c3ccco3)cc(C(F)(F)F)n2)n1`, the fluorescence fold increase is 2.09 (active).
Consider `CCCc1[nH]nc2c1C(c1c(C)nn(-c3ccccc3)c1Cl)C(C#N)=C(N)O2` (configuration not stated), for which the fluorescence fold increase was 1.09 (inactive).
As to `Cc1ccc(C)c(NC(=O)CSc2nnc(Cc3cccn3C)n2-c2ccc(F)cc2)c1`, the fluorescence fold increase is 1.08 (inactive).
In the case of `CC(C)(O)C#Cc1ccc(C(=O)N2CCC(C(N)=O)(N3CCCCC3)CC2)cc1` it was 1.1 (inactive); in that of `CCCC(=O)NC(C)C(c1cccs1)N1CCN(c2ccccc2)CC1` (configuration not stated), 0.99 (inactive); in that of `COc1ccc(C2C(C(=O)N3CCN(c4ccc(OC)cc4)CC3)c3ccccc3C(=O)N2C)cc1` (configuration not stated), 1.12 (inactive).
In the case of `COc1ccc(-n2ncc3c(N4CCCc5ccccc54)ncnc32)cc1` it was 2.48 (active); in that of `CC(Sc1nc2ccccc2c(=O)n1Cc1ccco1)C(=O)c1ccccc1` (configuration not stated), 1.1 (inactive); in that of `CC(C)C(C(=O)NC1CCCCC1)N(CC1CCCO1)C(=O)CNS(=O)(=O)c1ccc(F)cc1` (configuration not stated), 1.11 (inactive).
Under `CC(Nc1nc(N2CCCC2)nc2ccccc12)c1ccccc1` (configuration not stated) stands 2.43 (active).
With `CC(CNC(=O)c1ccc(Br)o1)NC(=O)c1ccc(Br)o1` (configuration not stated), the fluorescence fold increase was 1.02 (inactive).
As to `COC(=O)C1=CN(C)C=C(C(=O)OC)C1c1ccc(Cl)cc1Cl`, the fluorescence fold increase was 2.14 (active).
In the case of `CC(=O)N=c1ncn(CC(COC(C)=O)OC(C)=O)c2nc[nH]c12` (configuration not stated) it was 1.07 (inactive).
`O=C1NC2(CCCCC2)N=C1c1ccccc1`: the fluorescence fold increase was 1.08 (inactive).
In the case of `O=C(CSc1nc2c(cnn2-c2ccc(F)cc2)c(=O)[nH]1)N1CCCCCC1` it was 1.11 (inactive); in that of `O=P(c1ccc2c(c1)OCCO2)(N1CCOCC1)N1CCOCC1`, 1.13 (inactive).
As to `O=C(NCCC1=CCCCC1)C1CCN(Cc2cnn(-c3ccccc3)c2-n2cccc2)CC1`, the fluorescence fold increase was 1.16 (inactive).
`Cc1cccc(Cn2c(SCCO)nc3c2c(=O)n(C)c(=O)n3C)c1`: the fluorescence fold increase is 0.95 (inactive).
As to `CCOC(=O)c1cc2cc(-c3c(C(=O)OCC)oc4cc(O)cc(O)c4c3=O)ccc2o1`, the fluorescence fold increase was 1.11 (inactive).
Under `CC(C)OC(=O)C(C#N)c1nc2ccccc2nc1N1CCN(Cc2ccccc2)CC1` (configuration not stated) stands 1.82 (inactive); under `CC(C)c1nc(N2CCOCC2)c(C#N)c2c1COC(C)(C)C2`, 2.28 (active).
In the case of `CCCC(=O)N=c1sc2cccc(F)c2n1C` it was 1.09 (inactive).
Take `C=CCSc1nc2c(c(=O)[nH]1)C(C(C)C)C(C#N)=C(N)O2` (configuration not stated): the fluorescence fold increase is 1.06 (inactive).
In the case of `Cn1cccc1C1(C(F)(F)F)NCCNC1=O` (configuration not stated) it was 1.11 (inactive).
Regarding `Cc1ccc2c(c1)c1ncnc(N3CCc4ccccc4C3)c1n2C`, the fluorescence fold increase is 3.33 (active).
With `COC(=O)c1ccccc1NC(=O)c1ccccc1NS(C)(=O)=O`, the fluorescence fold increase is 1.13 (inactive).
In the case of `COCCCn1c2nc3ccccc3nc2c2c(=O)n(Cc3ccc(Cl)cc3)c(C)nc21` it was 3.88 (active).
Under `CSc1nnc(-c2ccncc2)n1CCCN1CCCC1=O` stands 0.81 (inactive); under `O=C(Oc1cccnc1)c1cc2ccccc2oc1=O`, 1.24 (inactive); under `O=C(O)C1CCCCC1C(=O)Nc1ccc(Cl)cc1` (configuration not stated), 1.08 (inactive).
In the case of `Cc1ccc(S(=O)(=O)c2nc(NCCCn3ccnc3)sc2Cl)cc1` it was 1.12 (inactive); in that of `O=C(CN1C(=O)C2C3C=CC(C3)C2C1=O)NCCc1ccccc1Cl` (configuration not stated), 1.05 (inactive).
As to `CO/N=C(\C(=O)N[C@@H]1C(=O)N2C(C(=O)O)=C(COC(C)=O)CS[C@H]12)c1csc(N)n1` (stereo in doubt), the fluorescence fold increase was 1.08 (inactive).
Under `O=C1C(C=NCC2CCCO2)=C(O)c2ccccc21` (configuration not stated) stands 1.09 (inactive); under `CCOc1nc(-c2ccc(OC)cc2)ccc1-c1noc(-c2cc(OC)c(OC)c(OC)c2)n1`, 3.92 (active).
In the case of `COC(=O)c1[nH]c2ccccc2c1NC(=O)CN1CCCc2ccccc21` it was 1.14 (inactive).
Under `O=C(O)CC(c1ccccc1)n1cnnn1` (configuration not stated) stands 1.14 (inactive).
In the case of `CCOC(=O)N1CCN(C(=O)c2n[nH]c(=O)c3ccccc23)CC1`, the fluorescence fold increase is 1.04 (inactive).
Under `CCN(Cc1cc2cc(C)ccc2[nH]c1=O)S(=O)(=O)c1ccccc1` stands 1.54 (inactive).
In the case of `COc1ccc(-n2c(SC)nc(O)cc2=O)cc1` it was 1.1 (inactive).
For the compound `CC(C)(C)NC(=O)C(c1ccco1)N(Cc1ccc2c(c1)OCO2)C(=O)Cn1nnc2ccccc21` (configuration not stated), the fluorescence fold increase is 1.1 (inactive).
With `Cc1ccc(S(=O)(=O)c2c(N)n(C)c3nc4ccccc4nc23)cc1`, the fluorescence fold increase was 3.95 (active).
Consider `CCOc1ccc2nc(NCCNS(=O)(=O)c3ccccc3)c(C#N)cc2c1`, for which the fluorescence fold increase was 3.3 (active).
Under `COc1ccc(C(=O)OCC(=O)c2ccc(C)c(S(=O)(=O)N3CCOCC3)c2)cc1OC` stands 1 (inactive); under `COc1cccc(-n2cc(C(=O)O)c3ccccc3c2=O)c1`, 1.36 (inactive).
Regarding `CCN1CCc2c(C#N)c(NCc3ccccc3)nc(NCCO)c2C1`, the fluorescence fold increase was 2.3 (active).
Under `COc1cccc(C(=O)c2cc3ccc(O)cc3oc2=O)c1` stands 1.05 (inactive); under `COc1ccc(C(=O)Nc2cccnc2)cc1C(=O)Nc1cccnc1`, 1.05 (inactive); under `CC1CN(C(=O)c2ccc3c(c2)OCO3)OC(c2ccccc2)O1` (configuration not stated), 1.07 (inactive).
Consider `CCOc1ccc2nc(NC(=O)CSc3nc4c(c(=O)n(C)c(=O)n4C)n3CC)sc2c1`, for which the fluorescence fold increase is 1.12 (inactive).
In the case of `N#Cc1nc(Cc2ccccc2)oc1NCCc1ccccc1` it was 1.1 (inactive); in that of `CC(C)CCNc1nc(N2CCCC2)c2c(c1C#N)CCN(C)C2`, 1.63 (inactive).
In the case of `Cc1cc(O)ccc1-c1cnc2ccccc2n1` it was 1.05 (inactive); in that of `COc1ccc2[nH]c(=O)c(CN(CC3CCCO3)C(=O)Nc3ccccc3)cc2c1` (configuration not stated), 2.91 (active).
With `CCOCC(=O)Nc1sc2c(c1C(=O)OCC)CCCC2`, the fluorescence fold increase is 1.11 (inactive).
Under `CCOC(=O)CSc1nnc(-c2ccco2)n1C` stands 1.04 (inactive).
Under `CN1C(=O)c2ccc(NC(=O)C3CCCCC3)cc2C1=O` stands 4.96 (active).
With `CC(C)Cc1nc(N2CCOCC2)c(C#N)c2c1CCC2`, the fluorescence fold increase is 1.97 (inactive).
As to `Cc1cc2cc(CNC(=O)c3ccc(S(=O)(=O)N4CCOCC4)cc3)ccc2[nH]1`, the fluorescence fold increase is 1.07 (inactive).
In the case of `c1ccc2[nH]c(-c3nc4ccccc4[nH]3)nc2c1` it was 2.21 (active); in that of `Cc1nc2nc(COc3ccccc3)[nH]n2c(=O)c1Cc1ccccc1`, 1.09 (inactive).
In the case of `Cc1ccc(C(C(=O)NCc2ccco2)N(CC2CCCO2)C(=O)Cn2nnc3ccccc32)cc1` (configuration not stated) it was 0.88 (inactive).
As for `c1ccc(-n2ncc3c(N4CCCC4)ncnc32)cc1`, the fluorescence fold increase is 1.04 (inactive).
Regarding `Fc1ccc2[nH]c3c(N4CCSCC4)ncnc3c2c1`, the fluorescence fold increase is 1.68 (inactive).
For `CN(C(=O)COc1ccccc1)c1nnc(-c2ccncc2)s1`, the fluorescence fold increase is 5 (active).
Under `CCOc1ccc2c(c1)cc(CN(C(=O)CC)C1CCCCC1)c1nnnn12` stands 1.21 (inactive); under `COC(=O)C1=C(C)N(C)C(C)=C(C(=O)OC)C1c1cccc(Br)c1`, 1.12 (inactive).
In the case of `CCCOC(=O)CC1C(=O)NCCN1Cc1ccc(F)cc1` (configuration not stated) it was 1.06 (inactive); in that of `CCOC(=O)CSC1=C(C#N)C(c2sccc2C)CC(=O)N1` (configuration not stated), 1.13 (inactive).

These data come from PubChem BioAssay AID709 (SRMLSC, 2007).
